Rango complex inh: Rango-importin beta binding inhibition; 0.031% of 340,000 active; Potency, µM (doses to about 92.2 µM); Q14974; Rango CFP/YFP FRET sensor + importin beta, 45 min; calls by dose curve; also: nearly all actives have a fitted effect of over 15% in size
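FRET biosensor (snurportin 1 IBB flanked by EYFP and cerulean), 50 nM, with compound 5 min, then 0.125 microM importin beta in PBS, 1 mM DTT, 0.02% Tween-20, 0.1% BSA. CFP/YFP ratio read after 45 min at room temperature; pre-read flags interference.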
Rango dissoc inh: inhibitors of RanGTP-induced Rango-importin beta complex dissociation | O95149+P62826 | Biochemical FRET Rango-importin beta, RanGTP-induced dissociation | Potency, µM (titrated, usually from 46.1 µM) | 0.071% of 340,000 active; calls by dose curve; also: nearly all actives have a fitted effect of over 45% in size
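Rango/importin beta premix (0.1/0.25 uM final), PBS + 1 mM DTT + 0.02% Tween-20 + 0.1% BSA; cpd 5 min RT; FRET pre-read; + RanGTP-RCC1 (0.6 uM Ran, 2 mM GTP, 0.2 uM RCC1); 45 min RT; FRET post-read, ex 430, em 486/530 nm.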
KAT2A inh: GCN5L2 (KAT2A) acetyltransferase inhibition; Q92830; GCN5L2 HAT assay, ThioGlo1 CoA-SH fluorescence; Potency, µM (titrated, usually from 58.9 µM), actives largely listed as inhibitors; 0.21% of 390,000 active; AID 504327
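Preincubate 20nM GCN5L2 with compound 15 min, RT → add 50uM ThioGlo1 + 75uM H3(1-25) + 70uM acetyl-CoA → read fluorescence 0 and 20 min. Primary qHTS; fluorescent artifacts likely.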
PLK1 PBD block: inhibitors of human PLK1 polo-box domain binding | P53350 | Plk1 PBD binding of FITC phosphopeptide, fluorescence polarization | Potency, µM, hits mostly inhibitors | 2.8% of 360,000 active | AID 720504; also: series mostly up to about 57 µM; nearly all actives have a fitted effect of over 65% in size
PI5P4Ka inh: blocks human PI5P4K alpha kinase activity; P48426; PI5P4Kalpha enzyme, ADP-Glo luminescence, 60 min; hits give low values; max response, %; 1.2% of 330,000 active; AID 652105; active = max response of -50% or lower; inconclusive = between -30% and -50%; inactive = -30% or higher; also: value at the top dose of about 77 µM
Target sequence (P48426 whole entry, looked up): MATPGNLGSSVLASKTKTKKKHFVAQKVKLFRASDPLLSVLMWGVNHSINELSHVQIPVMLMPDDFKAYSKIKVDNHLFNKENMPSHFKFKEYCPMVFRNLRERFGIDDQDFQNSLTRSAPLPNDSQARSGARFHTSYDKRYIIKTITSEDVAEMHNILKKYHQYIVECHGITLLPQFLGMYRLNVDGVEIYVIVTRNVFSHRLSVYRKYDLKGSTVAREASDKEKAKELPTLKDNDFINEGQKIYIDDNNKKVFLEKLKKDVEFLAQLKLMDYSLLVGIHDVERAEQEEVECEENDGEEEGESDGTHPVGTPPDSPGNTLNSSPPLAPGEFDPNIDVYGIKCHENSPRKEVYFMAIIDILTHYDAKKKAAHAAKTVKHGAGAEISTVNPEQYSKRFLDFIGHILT
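Quantitative HTS of the MLSMR library against PI5P4Kalpha with substrate. ATP added last at 5 microM final; room temperature, 60 minutes. Remaining ATP depleted, ADP converted and read as luminescence.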
VDR inhibitor: vitamin D3 receptor (human) inhibition; VDR-SRC2-3 peptide fluorescence polarization, 2 h; P11473; Potency, µM, actives largely listed as inhibitors; 0.93% of 400,000 active; AID 504847
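FP read-out; VDR + SRC2-3 coactivator peptide; 23 nl compound by pintool; 2 h RT incubation; reagents held at 4 deg C, protected from light.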
Hits are given with their value; n = inactive; u = inconclusive; x = not tested or not shown. A selection: hits, their analogues and other compounds. The true share with any hit is near 3.6%. Unless noted, calls follow the shape of the dose curve; as a rule, active = well fitted curve in the direction sought with a large enough effect; inconclusive = small, poorly fitted or top-dose-only effect, or another doubt; inactive = no such curve, though single readings can be large; an effect the other way counts as inactive or inconclusive.

SMILES	Rango complex inh	Rango dissoc inh	KAT2A inh	PLK1 PBD block	PI5P4Ka inh	VDR inhibitor
COc1cc2c(c(OC)c1OC)-c1c(cc3c(c1OC)OCO3)CC(C)C(C)(O)C2OC(=O)c1ccccc1 (stereo unspecified)	x	x	u	x	x	n
CCOC(=O)Cc1cc(-c2ccccc2)nc2ccc3ccccc3c12	n	n	n	n	n	n
CCCCCCCCCCCCCCCC(=O)N[C@@H](COP(=O)(O)O)C(=O)O	x	x	1.6µM	x	x	13µM
O=C(NCC(=O)N1CCN(Cc2ccccc2)CC1)c1cc(Cl)cc([N+](=O)[O-])c1	n	n	n	n	n	n
COc1ccc(Cc2nnc(NS(=O)(=O)c3ccc(Cl)cc3)s2)cc1OC	n	n	n	29.9µM	n	n
CCOC(=O)/C(=C\c1ccccc1)C(=O)c1cc(C(C)=O)c(Nc2ccccc2)s1	u	n	n	n	x	u
O=C1NN(c2ccccc2)C(=O)/C1=C\c1ccc(-c2cc([N+](=O)[O-])ccc2O)o1	n	n	n	u	-69	n
COc1ccc(NCc2cc3cc4c(cc3n(CC(=O)Nc3ccc(C)c(C)c3)c2=O)OCO4)cc1	x	x	n	x	x	n
Cn1c(=O)[nH]c(NCCc2ccc(O)cc2)c([N+](=O)[O-])c1=O	n	n	x	n	-71	n
O=C(CSc1ccccn1)Nc1ccc2[nH]c(=O)[nH]c2c1	u	n	n	26.7µM	n	n
Cc1c(C(=O)O)sc(=S)n1-c1ccccc1	n	n	n	n	n	n
Cc1cccc(NCc2ccc(O)c3ncccc23)c1	u	n	n	3.36µM	n	n
O=C1SC(SC(=Nc2ccccc2)Nc2ccccc2)C(=O)N1c1ccccc1 (stereo unspecified)	n	n	n	6.7µM	n	89.1µM
CCSC1=N/C(=C\c2ccc(-c3ccccc3[N+](=O)[O-])o2)C(=O)S1	n	n	n	n	n	n
O=S(=O)(c1ccc(F)cc1)N(CC(O)Cn1c2ccccc2c2ccccc21)c1ccccc1 (stereo unspecified)	x	x	n	x	x	n
O=C(Cc1ccccc1[N+](=O)[O-])NCc1ccc(Cl)cc1	n	n	n	n	n	n
Nc1ccccc1N=c1ssnc1Cl	n	n	28.2µM	4.74µM	u	u
CCOC(=O)C(NC(=O)c1ccccc1Cl)(Nc1sc2c(c1C(N)=O)CCC2)C(F)(F)F (stereo unspecified)	u	n	n	u	n	n
Cc1ccc(-n2nnc3c(=O)n(CC(N)=O)cnc32)cc1	n	n	n	n	n	n
Cc1ccc(NC(=O)c2sc3ncn(CC(=O)N4CCN(c5ccccn5)CC4)c(=O)c3c2C)cc1Cl	n	n	n	n	n	n
O=C(O[C@H]1CN2CCC1CC2)N1CCc2ccccc2[C@@H]1c1ccccc1	x	x	n	x	x	n
CC(C)(C)OC(=O)NCCC(=O)Oc1ccc2ccc(=O)oc2c1	u	9.2µM	n	n	n	n
COC(=O)c1c(OC)cc2c(c1C)Oc1c(Cl)c(O)c(Cl)c(C)c1C(=O)O2	x	x	u	x	x	39.8µM
COc1cccc(C(=O)Nc2nc(-c3nnn(-c4cccc(Cl)c4C)c3C)ns2)c1	x	x	n	x	x	n
O=c1c2oc3ccccc3c2[nH]c(=S)n1-c1ccccc1	u	u	n	27µM	n	n
SMILES	Rango complex inh	Rango dissoc inh	KAT2A inh	PLK1 PBD block	PI5P4Ka inh	VDR inhibitor
CCCNC(=O)Cn1sc2nc(C)cc(C)c2c1=O	n	u	28µM	1.7µM	-83	5µM
Cc1ccc2nc(Cl)c(/C=C/C(=O)c3ccco3)cc2c1	n	n	n	n	n	18µM
COCCC(=O)N1CCC(n2nccc2NC(=O)c2ccccc2C)CC1	n	n	n	21.2µM	n	u
COc1ccc(NC(=O)CCN2C(=O)C3C4CCC(C4)C3C2=O)cc1 (stereo unspecified)	n	n	n	n	n	n
CCOC(=O)C1=C(O)/C(=C/c2ccc(-c3ccccc3C(=O)O)o2)SC1=Nc1ccc(OC)cc1	u	u	n	n	-55	n
O=C(O)C(c1ccccc1)N1C(=O)/C(=C/c2cccs2)SC1=S (stereo unspecified)	n	n	n	u	n	n

Compound activity (PubChem BioAssay)
